Experimental data published in the supplement of paper PMC3334620.
Whole data set: some 33,000 sequences, median “E-score (-0.5 to 0.5)” near -0.0059, cut for the highest 2% near 0.26. The sample as a whole holds a higher share of the highest values than the screen did.

target: T1, Cin5 (UniProt P40917); experiment: PBM E-score (8-mer binding enrichment) (E-score (-0.5 to 0.5)); higher = stronger / more preferred TF binding; settings: protein concentration: 100 nM; construct: GST-full length
T1 sequence: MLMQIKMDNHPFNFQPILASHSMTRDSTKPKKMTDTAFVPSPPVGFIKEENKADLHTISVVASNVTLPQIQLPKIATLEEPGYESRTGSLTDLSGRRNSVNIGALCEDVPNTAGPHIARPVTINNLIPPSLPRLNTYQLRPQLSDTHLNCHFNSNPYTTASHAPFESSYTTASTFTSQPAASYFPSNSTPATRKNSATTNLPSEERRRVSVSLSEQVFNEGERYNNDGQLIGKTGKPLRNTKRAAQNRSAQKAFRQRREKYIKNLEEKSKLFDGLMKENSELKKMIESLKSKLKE
Method: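 Universal 'all 10-mer' protein binding microarrays (Agilent AMADID 015681) probed with GST-tagged S. cerevisiae TFs (full-length or DBD) made by in vitro transcription/translation (PURExpress), about 100-200 nM. Bound TF was detected with fluorescent anti-GST. Each ungapped 8-mer (which stands for itself and its reverse complement) is scored by the PBM enrichment score (E-score), a modified Wilcoxon-Mann-Whitney statistic from -0.5 to +0.5, computed with the Universal PBM Analysis Suite. Scale: above 0.35 generally sequence-specific binding.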

Sequence | PBM E-score
CCCTGTGC | -0.18
ACATTATC | 0.289
AACATACG | 0.171
ACGTAAGA | 0.347
GCCTCAAA | 0.0112
AATATCGA | 0.326
TCTAATAA | 0.0206
CTAAGCAG | 0.042
ATGAATAG | 0.148
ACCATTGG | 0.0343
ATAATTTC | 0.136
GTTAGTAA | 0.111
GGATATGA | 0.0996
GCCAATTA | 0.155
ATATAAAG | 0.137
CTCGAGAA | -0.0673
TGAGACCA | -0.078
CTAAGCCA | -0.074
AAATGGTA | 0.268
CAAGCAAG | -0.103
ATTTATAC | 0.253
GATTACTA | 0.387
ATGGCTGC | -0.0428
AACAATAA | 0.257

Sequence | PBM E-score
ATCGCCCA | -0.11
CGCTTAGA | -0.0919
TATTAACA | 0.195
ATAGTAAT | 0.358
CAGCTAAG | -0.252
CGTGCGGC | -0.139
TGGTAACA | -0.0163
GAAGCGAA | -0.0046
GCATTCGC | -0.157
GATACTGA | 0.124
CATATTAG | 0.16
GCACTGAA | -0.0379
ATCCAGAG | 0.161
GCGTCCAC | -0.283
ACTTCTTG | -0.0532
GCTTACTA | 0.388
CTTACAAA | 0.192
AGTTGAAG | -0.00489
GTAAGCGA | 0.383
GCATTATA | 0.152
GGTATAAA | 0.154
GCTGGCCC | -0.269
CACTCGGG | -0.117
GGCATCTA | -0.0103

Sequence | PBM E-score
CAACGGAA | 0.103
ACCAGGGG | -0.265
GGCCAACA | -0.0942
GTTCGACA | 0.0859
ATTGTTAG | 0.109
AAATTATT | 0.183
AGGAAAAG | 0.0753
ACGTAAGT | 0.25
ATTATCAC | 0.234
CATGGATC | -0.00694
CTATAACC | -0.144
TAATCGCA | 0.294
ACACGTTG | -0.238
CAAAAGTC | -0.0102
AGTATCCC | 0.0604
CGCCAGGA | -0.0898
CGATCACG | 0.117
ATTACCTA | 0.349
GCCCATCA | -0.115
AATATATA | 0.18
TATGGTAA | 0.288
AAGGTGAA | -0.0511
CGGGGGTC | -0.417
ATCTGGCC | -0.108

Sequence | PBM E-score
CATTTCGC | 0.111
GGGAGCCC | -0.419
AATGGAAC | 0.103
GCTTGCCA | -0.131
CGACACCC | -0.0488
AGACACCA | -0.0438
CAGCTTGC | -0.0574
ACAGACAA | 0.28
AGTATAAT | 0.301
ATTAGGGC | -0.0867
GAGAACAC | 0.047
CATGGCGA | -0.0534
GGGCGAAA | 0.0331
GATACAAA | 0.173
TCCAGGAA | -0.0393
AATGCGGC | -0.00913
AAACAGCA | 0.0422
AGTAATAA | 0.193
CTATTTTC | 0.0963
AGTAAGCA | 0.283
AGCTACCT | -0.0535
ATCGGAAC | 0.267
